Source: PubChem BioAssay (NCI)
About 83,000 compounds went through this panel and 20% of them were active in at least one assay; those are over-represented in the sample as a whole.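 Compound tested at a single concentration for 48 hours in 96-well plates; a percent growth value below 10 was scored as active.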 A number with no mark means an inactive call. Active and inactive are the calls of the source.

Assays:
Assay in all cases: NCI-60 one-dose screen, 48 h (100 = growth as untreated, 0 = no growth, -100 = all killed)
Conditions in all cases: 10 µM unless noted
NCI-H23 lung = system: NCI-H23 lung
NCI-H226 lung = system: NCI-H226 lung
NCI-H322M lung = system: NCI-H322M lung
HOP-62 NSCLC = system: HOP-62 NSCLC
NCI-H460 lung = system: NCI-H460 lung
HOP-92 NSCLC = system: HOP-92 NSCLC
NCI-H522 lung = system: NCI-H522 lung
A549/ATCC NSCLC = system: A549/ATCC NSCLC
786-0 renal = system: 786-0 renal
COLO 205 colon = system: COLO 205 colon
DU-145 prostate = system: DU-145 prostate
K-562 leukemia = system: K-562 leukemia
MALME-3M melanoma = system: MALME-3M melanoma
MDA-MB-231 breast = system: MDA-MB-231 breast
RXF 393 renal = system: RXF 393 renal
SF-268 CNS = system: SF-268 CNS
SF-295 CNS = system: SF-295 CNS
SF-539 CNS = system: SF-539 CNS
UACC-257 melanoma = system: UACC-257 melanoma
M14 melanoma = system: M14 melanoma

Row | Compound | growth (NCI-H23 lung) | growth (NCI-H226 lung) | growth (NCI-H322M lung) [%] | growth (HOP-62 NSCLC) | growth (NCI-H460 lung) | growth (HOP-92 NSCLC) | growth (NCI-H522 lung) | growth (A549/ATCC NSCLC) | growth (786-0 renal) | growth (COLO 205 colon) | growth (DU-145 prostate) | growth (K-562 leukemia) | growth (MALME-3M melanoma) | growth (MDA-MB-231 breast) | growth (RXF 393 renal) | growth (SF-268 CNS) [%] | growth (SF-295 CNS) | growth (SF-539 CNS) | growth (UACC-257 melanoma) | growth (M14 melanoma)
1 | O=c1[nH]cnc2nc[nH]c12 | 113% | 98.9% | 94.9 | 106% | 103% | 104% | 99.2% | 105% | 114% | 112% | 170% | 49.3% | 110% | 99% | 107% | 147 | 93.8% | 97.3% | 117% | 109%
2 | COc1ccc(/C(=C\c2cc(OC)c(OC)c(OC)c2)C(=O)N2CCNCC2)cc1 | 102% | 94% | 99.2 | 97.4% | 105% | 94% | 79.1% | 90.4% | 103% | 113% | 112% | 92.4% | 108% | 102% | 99.2% | 103 | 104% | 102% | 91.3% | 99%
3 | Cc1ccc2oc(=O)cc(-c3nc4ccc([N+](=O)[O-])cc4[nH]3)c2c1 | 43.9% | 66.6% | 80.5 | 72% | 47.1% | 52.7% | 36% | 35.2% | 40.6% | 67.8% | 76.4% | 48.7% | 62.9% | 64.2% | 46.7% | 62.1 | 49.3% | 54% | 62.2% | 64.4%
4 | Cc1cc(C)cc(NC(=O)Cn2nncc2CN2C(=O)CSC2=O)c1 | 97.5% | 104% | 109 | 102% | 107% | 124% | 94.5% | 102% | 108% | 108% | 109% | 101% | 100% | 97.5% | 113% | 101 | 103% | 94.7% | 97.3% | 106%
5 | Clc1ccc(Nc2ncnc3c2sc2ncccc23)c(Cl)c1 | 14.9% | 43.6% | 45.1 | 1.95% (active) | 10.1% | 22.3% | 31.8% | 26.8% | 17.2% | 27.6% | 20.1% | 43.4% | 58.2% | 61.1% | 34% | 18.4 | 17.9% | 6.17% (active) | 39.3% | -25.6% (active)
6 | CCOC(CN1CCN(CC(C)C(=O)c2ccccc2)CC1)c1ccccc1 (stereo not given) | 112% | 91.2% | 95.5 | 104% | 99.7% | 97.5% | 73.9% | 96.5% | 106% | 107% | 112% | 115% | 105% | 95.5% | 99.5% | 113 | 92.6% | 111% | 93.2% | 114%
7 | Fc1ccc(-c2ccnc3nc(-c4ccncc4)nn23)cc1 | 112% | 102% | 99.4 | 113% | 104% | 120% | 107% | 98.4% | 88.8% | 108% | 101% | 98.1% | 114% | 113% | 105% | 97.1 | 111% | 101% | 111% | 107%
8 | O=C(Nc1ccc(Oc2ccc(Nc3nc4ccccc4s3)cc2)cc1)Nc1ccc(Cl)c(C(F)(F)F)c1 | -20.2% (active) | 4.93% (active) | 25.7 | 17% | 1.39% (active) | -25% (active) | -36.8% (active) | 9.75% (active) | 1.24% (active) | -84% (active) | 9.51% (active) | 6.86% (active) | 2.78% (active) | -65.5% (active) | 8.85% (active) | 18.5 | 5.6% (active) | 9.29% (active) | -11.6% (active) | -4.56% (active)
9 | COc1cc(/C=C/c2ccc3c(Br)cc(Br)c(O)c3n2)ccc1O | 36.9% | 67.7% | 40.5 | 33% | 3.91% (active) | 16.6% | -38.2% (active) | 14.2% | 32.6% | 58% | 42.2% | -44.5% (active) | 53.7% | 53% | 1.71% (active) | 22.8 | 27.4% | 21.5% | 25.1% | 27.1%
10 | CC(C)c1[nH]ncc1-c1nc2ccc3[nH]ncc3c2c2c1CCCC2 | 32.7% | 35.5% | 39.7 | 30.5% | 16.1% | 58.5% | 41% | 13.9% | 23.2% | 7.79% (active) | 33.9% | 42% | 52.6% | 35.6% | -8.2% (active) | 36.7 | 43.1% | 23% | 44% | 37.1%
11 | Cc1ccc(NC(=O)c2nc(S(C)(=O)=O)oc2-c2ccc(F)cc2)cc1Nc1ccc2ncn(C)c(=O)c2c1 | 60.4% | 85.2% | 108 | 100% | 83.6% | 108% | -7.9% (active) | 102% | 78.8% | -8.69% (active) | 57.8% | -22.8% (active) | 23.7% | 31% | 45% | 68.3 | 98.8% | 95.3% | 82.5% | 39.4%
12 | COc1cc(C2CC(c3cccc(Nc4ccnc5cc(Cl)ccc45)c3)=NN2c2ccc(Cl)cc2)cc(OC)c1OC (stereo not given) | 73.8% | 70.6% | 81.4 | 76.7% | 36.4% | 37.5% | 40.6% | 57% | 54.5% | 80.9% | 75.1% | 11.2% | 44.5% | 67% | 62.1% | 51.9 | 3.25% (active) | 43.3% | 57.1% | 25.4%
13 | O=C(O)Cn1ccc2ccccc21 | 100% | 110% | 100 | 79.9% | 103% | 88.2% | 77.7% | 99.4% | 101% | 153% | 119% | 93.4% | 96.7% | 88.8% | 114% | 115 | 113% | 92.8% | 113% | 93.2%
14 | O=Cc1ccc2nc(C(Cl)(Cl)Cl)ccc2c1 | 92.4% | 97% | 91.9 | 104% | 94.7% | 91.8% | 94.4% | 108% | 99% | 115% | 102% | 121% | 91.4% | 108% | 94.7% | 107 | 97.2% | 98.8% | 103% | 81.6%
15 | c1ccc2c(c1)cnc1ccccc12 | 102% | 111% | 103 | 102% | 110% | 99.5% | 81.6% | 93.7% | 92.6% | 129% | 111% | 97.2% | 127% | 108% | 88.5% | 97.4 | 113% | 101% | 103% | 99.6%
